Source: PubChem BioAssay (NCI)
About 83,000 compounds went through this panel and 20% of them were active in at least one assay; those are over-represented in the sample as a whole.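 The test compound was applied at a single concentration to cells in 96-well plates for 48 hours, and percent growth was recorded.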 Values without a mark were called inactive. Activity calls are given as the source filed them. How the source made its calls: active means growth percent below 10; inactive means the rest.

Columns and labels:
Experiment in all cases: NCI-60 one-dose screen, 48 h (100 = growth as untreated, 0 = no growth, -100 = all killed)
Conditions in all cases: 10 µM unless noted
T-47D breast = system: T-47D breast
BT-549 breast = system: BT-549 breast
MDA-MB-435 melanoma = system: MDA-MB-435 melanoma
SW-620 colon = system: SW-620 colon
MCF7 breast = system: MCF7 breast
HCT-116 colon = system: HCT-116 colon
HCC-2998 colon = system: HCC-2998 colon
KM12 colon = system: KM12 colon

SMILES | growth (T-47D breast) | growth (BT-549 breast) | growth (MDA-MB-435 melanoma) | growth (SW-620 colon) | growth (MCF7 breast) | growth (HCT-116 colon) | growth (HCC-2998 colon) | growth (KM12 colon)
CCCCCCCC/C=C\CCCCCCCCOc1ccc(CC(=O)NCC[N+]2(C)CCCC2)cc1 | 77.2% | 73.6% | 77.2% | 54.5% | 57.1% | 53.2% | 37.2% | 27.5%
COc1ccc(/C=C/C(=O)c2ccc(-n3cc(CN4CCN(c5cc6c(cc5F)c(=O)c(C(=O)O)cn6C5CC5)CC4)nn3)cc2)cc1 | 78.6% | 65.8% | 22.2% | 32.8% | 13.2% | -31.3% (active) | 44% | 42.6%
COc1ccc(NC(=O)c2ccc(Cl)cc2Cl)cc1 | 94.5% | 101% | 88.3% | 95% | 93.8% | 99.4% | 105% | 99.1%
Clc1ccc(C2=Nn3c(nnc3-c3cc(Cl)cc(Cl)c3Cl)SC2)cc1 | 63.2% | 31.4% | -15.6% (active) | 19.1% | 7.6% (active) | 13.7% | -8.03% (active) | 23.5%
COc1cc(/C=C2\C(=O)N(CCOc3cc(O)c4c(=O)cc(-c5ccccc5)oc4c3)c3ccccc32)cc(OC)c1O | 65.4% | 51% | -40.2% (active) | 22.2% | 31% | 28.2% | 80% | 51.2%
O=C1CCc2c(sc3[nH]c(=S)n(-c4cc(C(F)(F)F)cc(C(F)(F)F)c4)c(=O)c23)C1 | -34.6% (active) | 3.75% (active) | 7.15% (active) | 18.5% | 0.882% (active) | 3.29% (active) | -49.1% (active) | -70.2% (active)
COc1cccc(/C=C2\CCc3ccccc3C2=O)c1 | 75.3% | 86.4% | 58.2% | 52.1% | 27.5% | 53.4% | 94.7% | 64%
COc1ccc(N/N=C/c2ccc3c(c2)Sc2ccccc2N3C)cc1 | 51.9% | 96.1% | 17.6% | 27.1% | 32.3% | 53.6% | 85% | 16.9%
COc1cccc(C2C(C#N)=C(N)Oc3c2ccc2ccccc32)c1 (stereo not drawn) | 69.5% | 28.3% | 6.77% (active) | 30.3% | 10.8% | 5.1% (active) | 23.6% | 11.9%
Cn1ccnc1C(=O)/C=C/c1ccc(C(=O)Nc2c(F)c(F)c(F)c(F)c2F)cc1 | 9.11% (active) | 22.4% | 48.7% | -14.3% (active) | 13% | -21.5% (active) | -4.74% (active) | -58.7% (active)
O=C(NCCN1CCOCC1)c1cncnc1Nc1ccc2c(ccn2Cc2ccccn2)c1 | 98.3% | 102% | 99.9% | 98% | 97.8% | 105% | 100% | 107%
Cc1[nH]c(C(=O)Nc2ccc(C(N)=O)cc2OC(C)C)c(Cl)c1Cl | 74.9% | 95.4% | 105% | 105% | 88.7% | 98.3% | 110% | 98.5%
COC(=O)c1nc(-c2ccccc2)oc1S(=O)(=O)N1CCN(c2ccc(OC)cc2)CC1 | 59% | 76.6% | 77.2% | 41.4% | 45.4% | 60.9% | 104% | 86.2%
CCN1C(=O)N(CC)C2C1NC(=S)N2/N=C/C=C/c1ccccc1 (stereo not drawn) | 46.5% | -10.3% (active) | -42.1% (active) | 25.6% | 13.8% | 5.71% (active) | 19% | 8.65% (active)
C=CC(=O)Nc1ccc2ncnc(Nc3cccc(NS(=O)(=O)CCC)c3Cl)c2c1 | 24.5% | 35.7% | 26.2% | 74.4% | 56.2% | 67.9% | 93.3% | 78.4%
O=C(Nc1ccccc1C(F)(F)F)C1=NCCCCN1 | 101% | 105% | 100% | 92.9% | 99.7% | 99.5% | 102% | 102%

SMILES | growth (T-47D breast) | growth (BT-549 breast) | growth (MDA-MB-435 melanoma) | growth (SW-620 colon) | growth (MCF7 breast) | growth (HCT-116 colon) | growth (HCC-2998 colon) | growth (KM12 colon)
O=C1OCC2=C1C(c1cccc(F)c1)c1cc3c(cc1N2CCO)CCC3 (stereo not drawn) | 52.6% | 39.5% | -36.9% (active) | 26.3% | 19.7% | 10.5% | 7.85% (active) | 13.4%
Cc1nc2ccccc2c(/C=C/c2ccc(Cl)cc2)c1C(=O)/C=C/c1ccccc1 | 9.61% (active) | 26.7% | -53.2% (active) | 1.45% (active) | 11.2% | -53.4% (active) | -12% (active) | 10.7%
CC1=C([Se]CC(OC(=O)[C@@H](CO)NC(=O)OC(C)(C)C)C(=O)NCCCCCC(=O)OCc2ccccc2)C(=O)c2ccccc2C1=O (stereo partly drawn) | -94.3% (active) | -98.6% (active) | -83.3% (active) | -42% (active) | -44.7% (active) | -88.9% (active) | -92.5% (active) | -52.7% (active)
O=C(O)c1nn(-c2ccc(Cl)cc2)nc1N1CCCC1 | 94.4% | 95.4% | 100% | 90.6% | 91% | 101% | 103% | 107%
Cc1[nH]c(C2CC(c3ccc(C(F)(F)F)c(F)c3)=NN2C)c(C)c1C(=O)NCC(F)(F)F (stereo not drawn) | 93.9% | 107% | 100% | 103% | 80.7% | 101% | 105% | 97.8%
COCCn1cc(-c2nc(-c3cc4cccnc4n3C)cs2)c2cc(OC)ccc21 | -15.9% (active) | 27% | 89.6% | 77.1% | 2.86% (active) | 46.1% | 39.6% | 6.09% (active)
CC1(C)CCC[C@]23C(=O)O[C@](O)(C(=O)C4=C[C@@](C)(/C=C/CCCc5ccc6ccc7cccc8ccc5c6c78)CC[C@@]42O)[C@@H]13 | -60.5% (active) | -71.9% (active) | -92.4% (active) | -63.3% (active) | -57.4% (active) | -91.8% (active) | -86% (active) | -83.3% (active)
COC(=O)c1c(C)nc(C)c2c1C(=O)C(Br)=C(NCCCCO)C2=O | 76.9% | 91.2% | -25.3% (active) | 67.8% | 37.8% | 34.3% | 78.7% | 61.9%
CC(=O)OCCOc1cc(Cl)c(Cl)cc1Cl | 101% | 91.7% | 106% | 104% | 104% | 102% | 97.9% | 103%
CS(=O)(=O)c1cccc(Nc2ncc3cc(-c4ccccc4Cl)ccc3n2)c1 | 11.1% | 10.3% | -28.3% (active) | 15.7% | 21.4% | -5.46% (active) | 33.3% | 21.5%
CCOC(=O)c1c(C)nc2c(c1N)C(=O)C(=O)N2CCc1ccc(OC)c(OC)c1 | 44.6% | 64.4% | 41.4% | 47.8% | 20.3% | 38.7% | 93.7% | 58.3%
CN(C)C(=S)NN=C(c1ccccn1)c1ccccn1 | 29.6% | 17% | 41.4% | 17.7% | 17.3% | 20.5% | 40% | 16.7%
CCN1C(=O)N(CC)C2C1NN=c1s/c(=C\c3ccccc3)c(=O)n12 (stereo not drawn) | 70.8% | 13.2% | -24.8% (active) | 18.8% | 16.2% | 9.74% (active) | 16.2% | 12.2%
O=C1CC2C=CCN2C=C1NC(=O)c1ccccc1 (stereo not drawn) | 99.8% | 103% | 105% | 109% | 101% | 93.6% | 101% | 101%
CC1(C)CC[C@]2(CO)CC[C@]3(C)[C@H](CC[C@@H]4[C@@]5(C)CC[C@H](O)C(C)(C)[C@@H]5CC[C@]43C)[C@H]2[C@H]1O | 75.1% | 96.2% | 91.5% | 84.9% | 69.2% | 42.8% | 101% | 65.2%
